# Screens from PubChem.
# KLK7 zymogen act: activates the human kallikrein-7 zymogen; 370,000 compounds, 0.9% hits; activation, % at 7 µM; purified proKLK7, EDANS-DABCYL substrate fluorescence; 100% is mature enzyme control, 0% vehicle; P49862;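 active = activation above the mean of all tested compounds plus 3 SD, computed per campaign excluding outliers beyond control limits, cut at about 13% in these data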
# AHR activator: activators of human aryl hydrocarbon receptor; AHR-responsive luciferase reporter cells, luminescence; AID 2796; 320,000 compounds, 2.5% hits; P35869; activation, % at 5 µM; in the data active = activation above about 47%
# rCAG binder: r(CAG) repeat RNA binding | TO-PRO-1 dye displacement fluorescence | inhibition, % at 3 µM | 370,000 compounds, 1.3% hits;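 active = inhibition above the plate cutoff, the mean of all test compounds on that plate plus 3 SD, cut at about 35% in these data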;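 note: higher means more dye released from RNA so lower well fluorescence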
# NR3A LBD binder: NR3A (human) ligand-binding domain modulation; NR3A LBD differential scanning fluorimetry, Tm shift; 0% = protein alone, 100% = glycine-bound protein; Tm shift relative to glycine control, % at 25 µM; 340,000 compounds, 2.5% hits; AID 1259313;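 active = melting temperature shift of at least 10% of the positive control shift, at one fixed dose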
# ADAM17 inh: inhibits human ADAM17 | recombinant ADAM17, EDANS/DABCYL FRET peptide cleavage | inhibition, % at 6.95 µM | 370,000 compounds, 0.83% hits | AID 720648;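 active = inhibition above the mean of compounds lying between control limits plus 3 SD, set per campaign, cut at about 8.5% in these data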
# ADAM10 inh: inhibits human ADAM10; 370,000 compounds, 0.62% hits; recombinant ADAM10, EDANS/DABCYL FRET peptide cleavage, 3 h; inhibition, % at 7 µM; AID 720582; O14672;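 active = inhibition above a per-campaign cutoff equal to the mean of compounds falling between control-based bounds plus 3 SD, cut at about 20% in these data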
# proKLK7 act conf: confirmation of human kallikrein-7 zymogen activators; shares compounds with KLK7 zymogen act; purified proKLK7, EDANS-DABCYL substrate fluorescence; scaled: vehicle 0, mature enzyme 100; activation, % at 7 µM; 3,200 compounds, 68% hits; AID 686949;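 active = activation, as change over the incubation, above the mean of all tested compounds plus 3 SD, cut at about 13% in these data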
# EDANS interfere: optically interferes with EDANS-DABCYL signal, flagging KLK7 hits; EDANS-DABCYL substrate fluorescence interference, no enzyme, 4 h; solvent 0%, active enzyme control 100%; shares compounds with KLK7 zymogen act; activation, % at 7 µM; 3,200 compounds, 80% hits;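 active = activation above the all-compound mean plus 3 SD, ignoring values outside control-based bounds, cut at about 4.8% in these data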;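 note: value is the 4 h activation minus the activation read at time zero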
# K7 EDANS ctr: counter-screen for kallikrein-7 activators: EDANS-DABCYL interference, dose response; AID 720493; EC50, µM; shares compounds with KLK7 zymogen act; 250 compounds, 20% hits; EDANS-DABCYL peptide fluorescence interference, no enzyme;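 active = compounds that raise the fluorescence signal in this interference counterscreen, with EC50 at or below 10 µM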;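 note: intact quenched peptide substrate alone read at 355 nm excitation and 520 nm emission; signal is fluorescence gain from T0 to T4 after four hours at room temperature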
# A number is an active result; . = inactive; / = no result given. Sampled rows, rich in hits. Any-hit rate of the full collection: about 7%.
SMILES,KLK7 zymogen act,AHR activator,rCAG binder,NR3A LBD binder,ADAM17 inh,ADAM10 inh,proKLK7 act conf,EDANS interfere,others
C=C1/C=C(\C)[C@](C)(O)C[C@H](O)CC(=O)[C@H](O)[C@@H](O)[C@H](C)C[C@H](C)OC(=O)/C(C)=C/CC/C=C/[C@@H]2O[C@H]2C[C@H](C)C1,/,.,/,/,/,/,/,/,
COc1cc(OC)cc(-c2csc(N3CCC(C(N)=O)CC3)n2)c1,/,/,/,/,.,.,/,/,
CCC(C)NC(=O)Cn1cnc2sc(C)c(S(=O)(=O)N3CCCCC3)c2c1=O (centres undefined),.,.,.,.,.,.,/,/,
O=C(N/N=C/c1ccccc1)c1cccc2ccccc12,.,.,.,.,.,.,/,/,
Nc1c(-c2ccccc2)nc(Cl)nc1-c1ccccc1,42,.,.,.,.,.,78,78,
Nc1nc2ccc(Cl)cc2[nH]1,.,/,.,.,.,.,/,/,
Cc1ccc(NC(=O)COC(=O)CCc2c[nH]c3ccccc23)cc1,.,/,.,/,.,.,/,/,
Nc1nccnc1C(=O)OCC(=O)Nc1ccc2[nH]c(=O)[nH]c2c1,27.1,.,.,.,.,.,53.1,47.9,
O=C(Nc1ccc2c(c1)OCO2)O[C@@H]1CC[C@@]23CCCN2C(=O)CCC[C@H]3C1,/,/,/,/,.,.,/,/,
COc1ccc(O)c(-c2cc(C(F)(F)C(F)F)nc(-c3ccccc3)n2)c1,.,.,.,.,.,.,/,/,
CCOC(=O)C[C@H]1c2cc(C(F)(F)F)ccc2S(=O)(=O)N1Cc1ccccc1,.,.,.,.,.,.,/,/,
N=c1c(C(=O)NCc2ccco2)cc2c(=O)n3ccccc3nc2n1CCc1ccccc1,16,.,.,.,.,.,.,.,
C[C@H](O)[C@@H]1CN2CCc3c([nH]c4c(-c5ccc6c(c5)OCO6)cccc34)[C@@H]2C[C@@H]1N(C)C(=O)c1ccccc1F,.,/,.,/,.,.,/,/,
N#Cc1cc2c(=O)n3ccccc3nc2n(CCCN2CCOCC2)c1=O,48,.,.,.,.,.,44,40,
O=C(Nc1ccccc1)c1ccccc1N=Cc1cccc(O)c1,32,.,.,.,.,.,15,17,
CCCn1c(/C=C/c2cc[n+](C)cc2)nc2ccccc21,50,.,.,.,.,.,61,72,
COc1cc2ccc(=O)oc2cc1OCC(O)C(C)(C)O (centres undefined),21,.,.,.,.,.,33,48,
Cc1cccn2c(=O)c(/C=C(\C#N)C(N)=O)c(Oc3ccccc3)nc12,15,.,.,.,.,.,.,.,
COC(=O)[C@]12C[C@H](CC(=O)NCc3cccs3)C(=O)N(Cc3ccc(Cl)cc3Cl)C1=C[C@H](C(C)C)O[C@@H]2C1CC1,.,/,.,/,.,.,/,/,
COc1cccc(NC(=O)Cn2c(=O)oc3ccccc32)c1,.,.,.,.,.,.,/,/,
COC(=O)[C@]12C[C@H](CC(=O)NCCC(C)C)C(=O)N(CCc3ccc(OC)c(OC)c3)C1=C[C@H](C(C)C)O[C@@H]2C1CC1,.,/,.,/,.,.,/,/,
COc1ccc(OC)c(/C=N/NC(=O)c2cnccn2)c1,26,.,.,.,.,.,36,39,
Nc1nc2ncc(C(=O)c3cc(Cl)cc(Cl)c3O)cc2s1,.,.,.,.,.,.,/,/,
Cc1ccc2nc3c(cc(C(=O)NCCc4ccccc4)c(=N)n3CCCN3CCOCC3)c(=O)n2c1,17,.,.,.,.,.,.,.,
COc1cc(C[C@@H](C)[C@@H](C)Cc2ccc(O)c(OC)c2)ccc1O,.,.,.,.,.,.,/,/,
SMILES,KLK7 zymogen act,AHR activator,rCAG binder,NR3A LBD binder,ADAM17 inh,ADAM10 inh,proKLK7 act conf,EDANS interfere,others
COC(=O)c1ccc(NC2=C(Cl)C(=O)OC2OC(=O)c2ccccc2)cc1 (centres undefined),.,.,.,.,.,.,/,/,
CCCc1c(O)nc(SCC(=O)NCCc2ccc(OC)c(OC)c2)[nH]c1=O,.,.,.,.,.,.,/,/,
COC(=O)[C@]12C[C@H](CC(=O)N3CCOCC3)C(=O)N(Cc3ccco3)C1=C[C@H](C(C)(C)C)O[C@@H]2C,.,/,.,/,.,.,/,/,
COc1ccc(NC(=O)COc2ccc(/C=N/NC(=O)c3cccnc3)cc2OC)cc1,20,.,.,.,.,.,.,.,
COc1ccc(-c2cc(C(F)(F)F)nc(NCc3ccco3)n2)cc1OC,/,.,/,.,/,/,/,/,
COc1ccccc1Oc1c(C)oc2c(CN3CCN(C)CC3)c(O)ccc2c1=O,76.8,.,.,/,.,.,69.1,76.3,
CCCCN1CCS(=O)(=O)N(Cc2cn(Cc3ccc(C)cc3)nn2)C(C(=O)OC)C1 (centres undefined),.,/,.,/,.,.,/,/,
COC(=O)[C@]12C[C@H](CC(=O)N3CCCCC3)C(=O)N(CCC3=CCCCC3)C1=C[C@H](COCc1ccccc1)O[C@@H]2C,.,/,.,/,.,.,/,/,
Cc1cccn2c(=O)c3cc(C(=O)NCCN4CCOCC4)c(=N)n(CCc4ccccc4)c3nc12,35,.,.,.,.,.,.,.,
CCOC(=O)C1=Nc2cccc3c(O)ccc1c23,53,/,.,/,.,.,79,85,
COC[C@@H]1CCCN1c1ccc2c(c1)O[C@@H]1CCN(C1)S2(=O)=O,.,/,.,/,.,.,/,/,
CCOc1ccc(C2C(C(=O)c3ccc(C)o3)=C(O)C(=O)N2c2cc(C)on2)cc1OC (centres undefined),.,.,.,.,.,.,/,/,
COc1cccc(CN(C)Cc2cc(=O)oc3cc(O)c(Cl)cc23)c1,37.7,.,.,.,.,.,27.9,36.8,
COc1ccc(OC)c(/C=C/C(=O)NCCc2nc3ccccc3[nH]2)c1,49,.,.,.,.,.,37,.,K7 EDANS ctr=.
O=C(Cn1cnc2ccccc21)N/N=C/C(Br)=C/c1ccccc1,.,.,.,.,.,.,/,/,
Nc1ccc(-c2nc3ccc(N)cc3o2)cc1,56,.,.,.,.,.,70,73,
C#CCN(Cc1ccco1)C(=O)c1nnc2c3cc(OC)ccc3n(S(=O)(=O)c3ccc(OC)cc3)c2n1,.,/,.,/,.,.,/,/,
Nc1nc2ncccc2cc1C(=O)NCCc1cccs1,24,/,.,/,.,.,22,28,
CCN(CC(=O)NCc1cccs1)C(=O)/C=C/c1cc(OC)ccc1OC,67,.,.,.,.,.,71,71,
